{
  "source": "PubChem BioAssay (EPA / NIEHS)",
  "note": "Values joined by “and” are separate entries in the source; they are usually repeats but may differ in a detail not shown here. Equal values may be shown once. Active and inactive are the calls of the source. Rule for the calls: active = hit-call score of the fitted dose curve at least 0.9, where 1 is the maximum; inactive = score below 0.9.",
  "data": [
    {"read-out": "E-selectin (Homo sapiens) (UniProt P16581)", "experiment": "BSK_3C_Eselectin: BioMAP Diversity Plus: 3C Assay for Eselectin Biomarker Activity (AID 2283015)", "conditions": "primary human endothelial cells (HUVEC); actives raise or lower the signal", "procedure": "BSK_3C is a cell-based, multiplexed-readout assay that uses umbilical vein endothelium, a human vascular primary cell, with measurements taken at 24 hours after chemical dosing in a 96-well plate.BSK_3C_Eselectin is an assay component measured in the BSK_3C assay. It measures E-selectin antibody related to regulation of gene expression using ELISA technology.Data from the assay component BSK_3C_Eselectin was analyzed into 1 assay endpoint. This assay endpoint, BSK_3C_Eselectin, was analyzed with bidirectional fitting relative to DMSO as the negative control and baseline of activity. Using a type of binding reporter, gain or loss-of-signal activity can be used to understand changes in the signaling as they relate to the gene SELE. Furthermore, this assay endpoint can be referred to as a primary readout, because this assay has produced multiple assay endpoints where this one serves a signaling function. To generalize the intended target to other relatable targets, this assay endpoint is annotated to the cell adhesion molecules intended target family, where the subfamily is selectins.\nThe levels of cell surface (or secreted, indicated by the prefix \"s\") biomarker endpoints were measured by ELISA. Overt cytotoxicity to cells in confluent adherent cultures (all systems other than the BT system) was assessed by measuring total protein levels using sulforhodamine B (SRB) staining in parallel cultures at the time of biomarker measurements, indicated as SRB endpoints. For proliferation assays for adherent cell types, individual cell types are cultured at sub-confluence and relative cell numbers quantified by SRB staining at time points optimized for each system (48 h: 3C and CASM3C systems; 72 h: BT and HDF3CGF systems; 96 h: SAg system). SRB was performed by staining cells with 0.1% SRB after fixation with 10% TCA and reading wells at 560 nm.Viability and proliferation of PBMC (T cells) was quantified by Alamar Blue reduction for the SAg and BT systems. For PBMC viability (referred to as PBMC Cytotoxicity within the assay endpoint names), cells were plated (75,000/well in a 96-well plate) and then chemical samples added for 1 h before addition of activators, SEB and TSST-1 (20 ng/mL final concentration each). Cells were incubated for 90 h. Then, Alamar Blue (20 uL/well) (Invitrogen, Cat DAL1100) was added for 6 h, and the plates were read with a fluorescence microplate reader at 546/580 nm (excitation/emission). For PBMC proliferation, cells were plated and activated as above but incubated for only 16 h prior to addition of Alamar Blue. Plates were read after 6 h.", "values": [
      {"smiles": "c1ccc2c(c1)sc1ccccc12", "outcome": "inactive"},
      {"smiles": "OCC(F)(F)OC(F)(F)C(F)(F)OC(F)(F)C(F)(F)OC(F)(F)F", "AC50": "46.3 µM (active) and 55.2 µM (active)"},
      {"smiles": "c1cc2c3c(cccc3c1)CC2", "outcome": "inactive"},
      {"smiles": "FC(F)(F)C(F)(C(F)(F)F)C(F)(F)C(F)(F)CC1CO1", "note": "(stereo not given)", "outcome": "inactive"},
      {"smiles": "O=C(O)C(Cl)Cl", "outcome": "inactive"},
      {"smiles": "CCOP(=S)(OCC)SCS(=O)(=O)CC", "outcome": "inactive"},
      {"smiles": "CC(Cl)CN(C)C", "note": "(stereo not given)", "outcome": "inactive"},
      {"smiles": "COP(=O)(O)OC", "outcome": "inactive"},
      {"smiles": "Cc1ccc(O)cc1C", "outcome": "inactive"},
      {"smiles": "O=C(O)C(F)(F)OC(F)(F)C(F)(F)OC(F)(F)F", "outcome": "inactive"},
      {"smiles": "CCCCOCCOP(=O)(OCCOCCCC)OCCOCCCC", "outcome": "inactive"},
      {"smiles": "Nc1ccc([N+](=O)[O-])cc1Cl", "outcome": "inactive"},
      {"smiles": "O=C(O)C(F)(F)C(F)(F)C(=O)O", "outcome": "inactive"},
      {"smiles": "Cc1ccc2c(c1N)C(=O)c1ccccc1C2=O", "outcome": "inactive"},
      {"smiles": "Cc1cccc(N)c1", "outcome": "inactive"},
      {"smiles": "CC(C)(C)c1ccc(O)cc1", "outcome": "inactive"},
      {"smiles": "[N-]=[N+]=[N-]", "outcome": "inactive"},
      {"smiles": "CN(C)C(=O)Cl", "outcome": "inactive"},
      {"smiles": "O=C(O)C1C(C(=O)O)C2(Cl)C(Cl)=C(Cl)C1(Cl)C2(Cl)Cl", "note": "(stereo not given)", "outcome": "inactive"},
      {"smiles": "CC(C)Nc1ccc(Nc2ccccc2)cc1", "AC50": "10.6 µM (active)"},
      {"smiles": "Cc1c([N+](=O)[O-])cc2c(c1[N+](=O)[O-])C(C)(C)CC2(C)C", "outcome": "inactive"},
      {"smiles": "O=P1(N(CCCl)CCCl)NCCCO1", "note": "(stereo not given)", "outcome": "inactive"},
      {"smiles": "O=C(O)C(F)(OC(F)(F)C(F)(F)C(F)(F)F)C(F)(F)F", "note": "(stereo not given)", "outcome": "inactive"},
      {"smiles": "CCNc1nc(Cl)nc(NC(C)(C)C)n1", "outcome": "inactive"},
      {"smiles": "Nc1ccc(Cl)cc1", "outcome": "inactive"},
      {"smiles": "COCCOCCO", "outcome": "inactive"},
      {"smiles": "Cc1ccc(N)cc1N", "outcome": "inactive"},
      {"smiles": "CCN(CC)c1ccccc1", "outcome": "inactive"},
      {"smiles": "O=P(Oc1ccccc1)(Oc1ccccc1)Oc1ccccc1", "outcome": "inactive"},
      {"smiles": "O=c1ssc(Cl)c1Cl", "AC50": "6.13 µM (active)"},
      {"smiles": "CC(O)C(F)(F)C(F)(F)F", "note": "(stereo not given)", "outcome": "inactive"},
      {"smiles": "O=C(O)C=CC(F)(C(F)(F)F)C(F)(F)F", "outcome": "inactive"},
      {"smiles": "CCOc1ccc(C(C)(C)COCc2cccc(Oc3ccccc3)c2)cc1", "outcome": "inactive"},
      {"smiles": "C=CC(=O)OCC(CC)(COC(=O)C=C)COC(=O)C=C", "AC50": "2.37 µM (active)"},
      {"smiles": "N#Cc1cc([N+](=O)[O-])ccc1N", "outcome": "inactive"},
      {"smiles": "Nc1ccc2ccccc2c1", "outcome": "inactive"},
      {"smiles": "O=[N+]([O-])c1ccccc1", "outcome": "inactive"},
      {"smiles": "CCOC(=O)c1ccccc1C(=O)OCC", "outcome": "inactive"},
      {"smiles": "ClC1=C(Cl)C2(Cl)C3C(Cl)C(Cl)CC3C1(Cl)C2(Cl)Cl", "note": "(stereo not given)", "AC50": "29.7 µM (active)"},
      {"smiles": "Nc1cc2c3c(c1)C(c1ccccc1)=N[C@@H](NC(=O)c1cccnc1)C(=O)N3CC2", "outcome": "inactive"}
    ]}
  ]
}
